This note sets out measurements from PubChem BioAssay (Tox21).

Each structure is given as a SMILES string. Several values for one entry are separate records, joined by “and”; a condition that tells them apart may be missing. Equal values may be shown once. Records with an inconclusive call do not appear. Unmarked numbers belong to inactive results. Activity calls are given as the source filed them. Calls follow the shape of the dose curve; as a rule, active = well fitted inhibition curve with a large enough effect in the repeat runs; inconclusive = weak or mixed curves; inactive = no such curve, though single readings can be large or run the other way.
% is scaled to controls: 0 for no effect and ±100 for the full control effect; potency is read from the fitted curve at half-maximal effect.

Chain of Cytochrome P450 1A2 (Homo sapiens) (P05177 whole entry, looked up): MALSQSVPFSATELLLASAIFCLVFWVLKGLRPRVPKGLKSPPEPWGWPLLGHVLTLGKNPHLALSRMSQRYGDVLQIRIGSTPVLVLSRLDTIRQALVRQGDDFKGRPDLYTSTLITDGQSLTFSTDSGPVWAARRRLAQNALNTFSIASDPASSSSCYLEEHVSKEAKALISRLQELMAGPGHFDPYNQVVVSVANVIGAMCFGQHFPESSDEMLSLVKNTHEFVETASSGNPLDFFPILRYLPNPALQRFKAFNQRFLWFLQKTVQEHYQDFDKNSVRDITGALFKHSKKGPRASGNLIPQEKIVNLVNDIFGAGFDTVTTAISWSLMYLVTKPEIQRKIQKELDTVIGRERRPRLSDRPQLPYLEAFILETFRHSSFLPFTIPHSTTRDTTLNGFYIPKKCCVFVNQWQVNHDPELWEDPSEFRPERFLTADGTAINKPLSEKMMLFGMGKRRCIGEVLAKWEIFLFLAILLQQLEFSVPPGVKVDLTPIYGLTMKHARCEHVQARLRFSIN

The first assay deals with Cytochrome P450 2C19 (Homo sapiens) (UniProt P33261). Kind of assay: Cytochrome P450 Family 2 Subfamily C Member 19 (CYP2C19) small molecule antagonists: luciferase reporter qHTS assay (AID 1671197). Also: nearly all actives have a fitted effect of over 65% in size. Conditions: P450-Glo CYP2C19 enzyme, luciferin luminescence, 1 h; series mostly up to 52.9 µM; activity change, negative = inhibition: at the top concentration. The method, boiled down: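 First, compounds are pinned into enzyme-substrate mix and held 10 min at room temperature. Second, NADPH regeneration solution is added and plates incubate 1 h at 37C. Third, detection reagent is added and luminescence read after 20 min.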
Chain of Cytochrome P450 2C19 (Homo sapiens) (P33261 whole entry, looked up): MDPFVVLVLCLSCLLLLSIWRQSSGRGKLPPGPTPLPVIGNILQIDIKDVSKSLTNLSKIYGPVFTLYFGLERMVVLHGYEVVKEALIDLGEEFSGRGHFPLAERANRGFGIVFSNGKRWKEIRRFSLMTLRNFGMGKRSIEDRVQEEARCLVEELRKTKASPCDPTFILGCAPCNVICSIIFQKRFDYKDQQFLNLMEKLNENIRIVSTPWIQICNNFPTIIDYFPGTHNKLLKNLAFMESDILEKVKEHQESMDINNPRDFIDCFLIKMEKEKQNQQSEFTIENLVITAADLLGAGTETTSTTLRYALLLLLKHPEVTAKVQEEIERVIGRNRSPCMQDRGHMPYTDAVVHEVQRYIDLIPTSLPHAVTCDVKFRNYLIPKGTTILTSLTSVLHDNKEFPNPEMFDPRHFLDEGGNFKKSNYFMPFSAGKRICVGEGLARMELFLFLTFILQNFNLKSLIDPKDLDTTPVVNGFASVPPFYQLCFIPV
As to `Clc1ccc2cc3ccccc3cc2c1`, the Potency was 79.6 µM (active).
As to `C[C@]12CCC(=O)C=C1CC[C@@H]1[C@@H]2[C@@H](O)C[C@@]2(C)[C@H]1CC[C@]2(O)C(=O)COC(=O)CCC(=O)O`, the “activity change, negative = inhibition” value is -4.97%.
Turning to `CC(C)C(C)(C)C(C)(C)C(C)(C)S`, the Potency is 39.9 µM (active).
The same measure, in the same setting: the figure for `O=C1C=CC(=O)N1c1ccc(Cc2ccc(N3C(=O)C=CC3=O)cc2)cc1` is 7.96 µM (active).
The same measure, in the same setting: for `Cc1ccc(O)c(C(C)(C)C)c1` the value was 35.5 µM (active) and 35.6 µM (active); for `CCN1/C(=C/C=C/c2sc3ccccc3[n+]2CC)Sc2ccccc21`, 19 µM (active); for `Cc1oc(-c2ccccc2)nc1CCC(=O)c1ccc(CC2SC(=O)NC2=O)cc1` (stereo not drawn), 11 µM (active).
For `NNc1nc(-c2ccc(N)cc2)cs1`, the Potency is 79.6 µM (active).
Same read-out and setting: the figure for `O=C1CCCCCN1SSN1CCCCCC1=O` is 35.6 µM (active).
Take `CC(C)c1ccc2c(c1)CC[C@H]1[C@](C)(CN)CCC[C@]21C`: the Potency is 7.1 µM (active).
The same measure, in the same setting: for `S=c1[nH]c2ccccc2s1` the value was 11.2 µM (active).
For `CCN(CCC#N)c1ccc(N=Nc2c(Cl)cc([N+](=O)[O-])cc2Cl)cc1`, the “activity change, negative = inhibition” value was -10.1% [at 115 µM].
On to `O=C(Nc1cccc(Cl)c1)OCC#CCCl`, for which the Potency was 8.94 µM (active).
In the case of `CC(C)CCCCCCCCCCCCCCC(=O)O`, the “activity change, negative = inhibition” value was 11.5% [at 115 µM].
Turning to `CCCCCCOC(=O)c1ccc(O)cc1`, the Potency was 11.3 µM (active) and 20 µM (active).
With `CCC(C)(C)C1CCCCC1OC(C)=O` (stereo not drawn), the “activity change, negative = inhibition” value is -8.57% [at 115 µM].
The same measure, in the same setting: the figure for `CCOc1ccc2nc3cc(N)ccc3c(N)c2c1` is -1.68%.
For `CCCN(CCC)C(=O)C(CCC(=O)OCCCN1CCN(CCOC(=O)Cc2c(C)n(C(=O)c3ccc(Cl)cc3)c3ccc(OC)cc23)CC1)NC(=O)c1ccccc1` (stereo not drawn), the Potency was 8.71 µM (active).
Consider `CC[C@H]1O[C@]2(CC[C@@H]1C)C[C@@H]1C[C@@H](C/C=C(\C)C[C@@H](C)/C=C/C=C3\CO[C@@H]4[C@H](O)C(C)=C[C@@H](C(=O)O1)[C@]34O)O2`, for which the Potency is 19.8 µM (active).
Still for that read-out and setting: for `Nc1c2ccccc2nc2ccccc12` the value was “inactive”.
Same read-out and setting: for `CCCCCCCCCCCCCC[P+](CCCC)(CCCC)CCCC` (tested in a mixture with another compound) the value was 17.9 µM (active); for `Cc1cc(=O)oc2cc(N(C)C)ccc12`, 79.6 µM (active).
Still for that read-out and setting: for `COc1ccc(C(=O)/C(Br)=C\C(=O)O)cc1` the value was 35.6 µM (active).
On to `CC(C)(C)C(=O)OCOC(=O)C1N2C(=O)CC2S(=O)(=O)C1(C)C` (stereo not drawn), for which the “activity change, negative = inhibition” value is -2.16%.
Take `O=[N+]([O-])c1ccccc1Nc1ccccc1`: the Potency was 19.9 µM (active).
Still for that read-out and setting: for `CN(C)c1ccc(SC#N)cc1` the value was 35.6 µM (active).
As for `COc1ccc(-c2ccc3cc(C(=O)O)ccc3c2)cc1C12CC3CC(CC(C3)C1)C2`, the “activity change, negative = inhibition” value is 12.8%.
As for `O=C(O)c1c(Cl)cccc1Cl`, the Potency is 34.9 µM (active).
Same read-out and setting: the figure for `O=C1c2c(O)ccc(Nc3ccc(CCO)cc3)c2C(=O)c2c([N+](=O)[O-])ccc(O)c21` is 39.9 µM (active); for `O=C(OCC1CO1)C1CCCCC1C(=O)OCC1CO1` (stereo not drawn) it is 56.5 µM (active); for `CCc1cc(Cc2cc(CC)c(N)c(CC)c2)cc(CC)c1N` it is 0.71 µM (active).

Another assay deals with Cytochrome P450 2C9 (Homo sapiens) (UniProt P11712). In words: Cytochrome P450 Family 2 Subfamily C Member 9 (CYP2C9) small molecule antagonists: luciferase reporter qHTS assay (AID 1671198). Also: nearly all actives have a fitted effect of over 50% in size. Conditions: P450-Glo CYP2C9 enzyme assay, luciferin luminescence; series mostly up to 53 µM; activity change, negative = inhibition: at the top concentration. In outline: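 CYP2C9 activity was measured with a P450-Glo proluciferin substrate. Enzyme–substrate mix was held with compound for 10 min at room temperature, then NADPH regeneration solution was added for 1 h at 37C. Luciferin product was read as luminescence.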
Chain of Cytochrome P450 2C9 (Homo sapiens) (P11712 whole entry, looked up): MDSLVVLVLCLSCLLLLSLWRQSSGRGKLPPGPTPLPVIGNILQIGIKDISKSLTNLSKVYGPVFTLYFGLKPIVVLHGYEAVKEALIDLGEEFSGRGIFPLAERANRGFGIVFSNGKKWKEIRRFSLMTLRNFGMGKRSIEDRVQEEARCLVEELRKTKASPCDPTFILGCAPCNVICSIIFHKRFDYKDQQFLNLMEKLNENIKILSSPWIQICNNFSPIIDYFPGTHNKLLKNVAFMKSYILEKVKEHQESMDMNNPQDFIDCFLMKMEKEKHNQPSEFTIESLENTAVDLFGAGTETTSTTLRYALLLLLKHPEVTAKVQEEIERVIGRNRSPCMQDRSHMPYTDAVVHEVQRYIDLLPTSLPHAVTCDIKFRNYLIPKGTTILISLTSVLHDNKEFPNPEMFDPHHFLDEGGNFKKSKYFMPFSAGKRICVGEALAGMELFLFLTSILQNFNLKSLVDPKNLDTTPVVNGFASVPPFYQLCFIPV
For `CCC(CN)=C(c1ccccc1)c1ccccc1`, the Potency was 15.5 µM (active).
Same read-out and setting: for `CCCC(=O)OC[C@@H](OC(=O)CCC)[C@@H](OC(=O)CCC)[C@H](Cn1c2nc(=O)[nH]c(=O)c-2nc2cc(C)c(C)cc21)OC(=O)CCC` the value was 13.8 µM (active); for `O=C(Oc1ccccc1)c1ccccc1C(=O)Oc1ccccc1`, 12.6 µM (active).
`CCCN(CCC)c1c([N+](=O)[O-])cc(C(F)(F)F)c(N)c1[N+](=O)[O-]`: the Potency was 20 µM (active).
Consider `Cc1ccc(O)c2ncccc12`, for which the “activity change, negative = inhibition” value is 3.67%.

In a further assay the target is Cytochrome P450 1A2 (Homo sapiens) (UniProt P05177). In words: Cytochrome P450 Family 1 Subfamily A Member 2 (CYP1A2) small molecule antagonists: luciferase reporter qHTS assay (AID 1671199). Also: nearly all actives have a fitted effect of over 50% in size. Conditions: P450-Glo CYP1A2 enzyme, luciferin luminescence, 1 h; series mostly up to 53 µM; activity change, negative = inhibition: at the top concentration. In outline:
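Quantitative high-throughput format using the P450-Glo CYP1A2 system. Reaction initiated by NADPH regeneration solution, 1 h at room temperature, then stopped with detection reagent; luminescence measured 20 min later.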
As to `Clc1ccc2cc3ccccc3cc2c1`, the Potency is 1.59 µM (active).
Consider `C[C@]12CCC(=O)C=C1CC[C@@H]1[C@@H]2[C@@H](O)C[C@@]2(C)[C@H]1CC[C@]2(O)C(=O)COC(=O)CCC(=O)O`, for which the “activity change, negative = inhibition” value was -4.53%.
Take `O=C1C=CC(=O)N1c1ccc(Cc2ccc(N3C(=O)C=CC3=O)cc2)cc1`: the Potency was 20 µM (active).
Same read-out and setting: the figure for `NNc1nc(-c2ccc(N)cc2)cs1` is 35.6 µM (active).
Take `CC(C)c1ccc2c(c1)CC[C@H]1[C@](C)(CN)CCC[C@]21C`: the Potency is 35.6 µM (active).
`O=C(Nc1cccc(Cl)c1)OCC#CCCl`: the Potency was 1.78 µM (active).
In the case of `CC(C)CCCCCCCCCCCCCCC(=O)O`, the “activity change, negative = inhibition” value was -11.1% [at 115 µM].
As for `CCCCCCOC(=O)c1ccc(O)cc1`, the Potency was 11.3 µM (active) and 8.94 µM (active).
Same read-out and setting: for `CCOc1ccc2nc3cc(N)ccc3c(N)c2c1` the value was 0.871 µM (active).
As to `CCCC(=O)OC[C@@H](OC(=O)CCC)[C@@H](OC(=O)CCC)[C@H](Cn1c2nc(=O)[nH]c(=O)c-2nc2cc(C)c(C)cc21)OC(=O)CCC`, the “activity change, negative = inhibition” value was -17.8%.
Take `CC[C@H]1O[C@]2(CC[C@@H]1C)C[C@@H]1C[C@@H](C/C=C(\C)C[C@@H](C)/C=C/C=C3\CO[C@@H]4[C@H](O)C(C)=C[C@@H](C(=O)O1)[C@]34O)O2`: the “activity change, negative = inhibition” value was -24.5% [at 115 µM].
In the case of `Nc1c2ccccc2nc2ccccc12`, the Potency was 1.25 µM (active) and 2.45 µM (active).
On the same count and under the same terms, for `O=C(Oc1ccccc1)c1ccccc1C(=O)Oc1ccccc1` the value was 5.64 µM (active); for `Cc1cc(=O)oc2cc(N(C)C)ccc12`, 6.33 µM (active).
`CC(C)(C)C(=O)OCOC(=O)C1N2C(=O)CC2S(=O)(=O)C1(C)C` (stereo not drawn): the “activity change, negative = inhibition” value is -24.4%.
Consider `O=[N+]([O-])c1ccccc1Nc1ccccc1`, for which the Potency was 5 µM (active).
Take `CN(C)c1ccc(SC#N)cc1`: the Potency was 5.64 µM (active).
Still for that read-out and setting: the figure for `CCCN(CCC)c1c([N+](=O)[O-])cc(C(F)(F)F)c(N)c1[N+](=O)[O-]` is 2 µM (active).
For the compound `COc1ccc(-c2ccc3cc(C(=O)O)ccc3c2)cc1C12CC3CC(CC(C3)C1)C2`, the “activity change, negative = inhibition” value is 2.16%.
`Cc1ccc(O)c2ncccc12`: the Potency was 15.5 µM (active).
The same measure, in the same setting: the figure for `O=C1c2c(O)ccc(Nc3ccc(CCO)cc3)c2C(=O)c2c([N+](=O)[O-])ccc(O)c21` is 31.7 µM (active).
The same measure, in the same setting: the figure for `CCc1cc(Cc2cc(CC)c(N)c(CC)c2)cc(CC)c1N` is 10 µM (active).
